Source: PubChem
In the library only some 0.92% were active in any assay of this set; here they are far more common.
LAP4-GFP MLPCN: alters LAP4-GFP fluorescence in TOR pathway yeast screen. S. cerevisiae LAP4-GFP multiplex, flow cytometry GFP, 3 h; median GFP as percent of DMSO wells. GFP response vs DMSO, % at 10 µM. 320,000 tested, 0.34% active. AID 2023;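 active = GFP response vs DMSO above a set limit, about the screen mean plus 3 SD, cut at about 150% in these data; inconclusive = under 70 cell events counted for the yeast strain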
AGP1-GFP MLPCN: modulators of TOR pathway AGP1-GFP in S. cerevisiae; S. cerevisiae AGP1-GFP multiplex flow cytometry, 3 h; GFP as percent of DMSO wells; GFP response vs DMSO, % at 10 µM; 320,000 tested, 0.02% active;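 active = GFP response relative to DMSO above a set limit, near screen average plus 3 SD, cut at about 150% in these data; inconclusive = fewer than 70 cells counted for the yeast strain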;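 also: median GFP channel fluorescence of the gated AGP1 strain per well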
MEP2 TOR yeast: modulators of TOR pathway MEP2-GFP in S. cerevisiae | S. cerevisiae MEP2-GFP strain, flow cytometry GFP, 3 h; 100% = DMSO control level | GFP response vs DMSO, % at 10 µM | 330,000 tested, 0.51% active;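 active = GFP response versus DMSO above a set limit, roughly screen mean plus 3 SD, cut at about 180% in these data; inconclusive = fewer than 70 cells counted for a yeast strain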;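 also: median GFP fluorescence of the barcode-gated MEP2-GFP cells per well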
RPL19A-GFP yeast: yeast TOR pathway RPL19A-GFP modulation | S. cerevisiae RPL19A-GFP strain, flow cytometry, 3 h; hits give low values | percent response vs DMSO, % at 10 µM | 330,000 tested, 0.3% active;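 active = percent response vs DMSO below 50%; inconclusive = fewer than 70 events counted for the yeast strain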;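 also: median channel GFP fluorescence of the barcoded RPL19A-GFP strain; ratio of sample median GFP to plate DMSO average so 100% = DMSO; lower means less RPL19A-GFP as with rapamycin TOR inhibition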
CIT2 TOR yeast: yeast TOR pathway CIT2-GFP modulation; S. cerevisiae CIT2-GFP strain, flow cytometry, 3 h; 100 means same as DMSO wells; GFP response vs DMSO, % at 10 µM; 320,000 tested, 0.065% active; AID 2029;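 active = GFP response relative to DMSO above a set limit, near the screen mean plus 3 SD, cut at about 150% in these data; inconclusive = Fewer than 70 cells measured for a yeast strain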;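 also: ratio of well median GFP fluorescence to mean of DMSO wells on the plate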
LAP4-GFP pick2: reconfirmed LAP4-GFP TOR pathway modulator in yeast. 590 tested, 20% active. GFP response vs DMSO, % at 10 µM. AID 2621. shares compounds with LAP4-GFP MLPCN. S. cerevisiae LAP4-GFP strain, flow cytometry GFP, 3 h;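 active = GFP signal as percent of the solvent control above about 150%, meaning raised reporter expression, limit read from the data; inconclusive = fewer than 70 cells counted in the well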;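 also: ratio of well median GFP fluorescence to plate DMSO mean so 100% = DMSO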
MEP2-GFP pick2: second confirmation of modulators of TOR reporter MEP2-GFP in yeast; shares compounds with LAP4-GFP MLPCN; S. cerevisiae MEP2-GFP strain, flow cytometry GFP, 3 h; GFP response vs DMSO, % at 10 µM; 590 tested, 10% active; AID 2622;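 active = GFP signal above 150% of the solvent control wells, that is a rise of more than half; inconclusive = fewer than 70 yeast cells counted in the well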;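 also: median channel GFP fluorescence of all gated yeast cells per well; ratio of median GFP to plate DMSO average so 100% = DMSO level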
RPL19A GFP CP2: second confirmation of modulators of TOR reporter RPL19A-GFP in yeast. AID 2623. GFP response vs DMSO, % at 10 µM. S. cerevisiae RPL19A-GFP strain, flow cytometry GFP, 3 h; hits give low values; 100% means same as DMSO wells. shares compounds with LAP4-GFP MLPCN. 590 tested, 3% active;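 active = under 65% GFP response relative to DMSO; inconclusive = yeast strain with under 70 measured events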;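 also: median GFP channel fluorescence per well over the all cells gate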
CIT2-GFP pick2: yeast CIT2-GFP TOR reporter modulation, second cherry pick; shares compounds with LAP4-GFP MLPCN; AID 2624; S. cerevisiae CIT2-GFP strain, flow cytometry GFP, 3 h; DMSO control wells read 100%; GFP response vs DMSO, % at 10 µM; 590 tested, 8% active;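 active = GFP response vs DMSO above about 150%, limit read from the data; inconclusive = fewer than 70 events counted for a yeast strain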;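 also: median green fluorescence per well over all gated yeast cells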
AGP1 GFP CP2: yeast AGP1-GFP TOR reporter modulation, second cherry pick. shares compounds with LAP4-GFP MLPCN. S. cerevisiae AGP1-GFP strain, flow cytometry GFP, 3 h. percent response vs DMSO, % at 10 µM. 590 tested, under 10 active;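 active = over 150 percent of DMSO response; inconclusive = yeast strain measured with under 70 events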;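 also: median GFP channel fluorescence over all cells without mother daughter split; sample median GFP divided by mean DMSO control so 100% equals DMSO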
s288c autofluor: counter-screen for compound autofluorescence in yeast s288c cells | shares compounds with LAP4-GFP MLPCN | S. cerevisiae s288c, 520 nm autofluorescence, flow cytometry, 3 h; hits give high values; zero means same as solvent-only cells | fluorescence change (kMESF span) at 33 µM | 610 tested, under 10 active;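 active = fluorescence span over the dose series, or activity score, above about 33, limit read from the data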
* marks the source's active call; other numbers are inactive results; ? = inconclusive; . = no result given; [ ] = another dose, or the depositor's remark.

SMILES | LAP4-GFP MLPCN | AGP1-GFP MLPCN | MEP2 TOR yeast | RPL19A-GFP yeast | CIT2 TOR yeast | LAP4-GFP pick2 | MEP2-GFP pick2 | RPL19A GFP CP2 | CIT2-GFP pick2 | AGP1 GFP CP2 | others
O=C(CN1C(=O)c2ccccc2S1(=O)=O)NCc1ccccc1Cl | 81 | 22 | 299* | 95 | 69 | 97 | 94 | 99 | 114 | 96
O=C1c2ccccc2C(=O)N1OS(=O)(=O)c1ccccc1 | 223* | 80 | 90 | 87 | 96 | 144 | 160* | 72 | 112 | 82 | s288c autofluor=2.1
Cc1ccccc1OCC(=O)NNC(=S)NC(=O)c1ccco1 | 159* | 114 | 120 | 113 | 107 | . | . | . | . | . | s288c autofluor=0.6
S=c1[nH]nc(COc2ccc(Cl)cc2)n1Cc1ccco1 | 89 | . | 90 | 86 | 92 | . | . | . | . | .
O=C(NNC(=O)c1ccco1)c1csc(N2CCOCC2)n1 | 98 | 99 | 84 | 93 | 97 | . | . | . | . | .
COc1ccc(CCNC(=O)CSc2nc3ccsc3c(=O)n2CC2CCC(C(=O)O)CC2)cc1OC (stereo unspecified) | 109 | 106 | 107 | 102 | 109 | . | . | . | . | .
CC(C)(C=O)C1=CC(=O)c2ccccc2C1=O | 193* | 96 | 113 | 87 | 90 | 143 | 118 | 102 | 146 | 105
Cc1ccc(S(=O)(=O)N2CCCC2)cc1C(=O)Nc1ccc(-n2cnnn2)cc1 | 86 | 89 | 94 | 92 | 88 | . | . | . | . | .
COc1cccc2c1OCC/C2=N\NC(=O)C(C)Oc1ccc([N+](=O)[O-])cc1 (stereo unspecified) | 88 | 90 | 109 | 89 | 98 | . | . | . | . | .
Cc1ccccc1C(=O)NNC(=S)NC(=O)c1ccc(Cl)cc1Cl | 182* | 104 | 108 | 91 | 104 | . | . | . | . | . | s288c autofluor=0.4
CN(C)c1ccc(C(=O)c2ccc(O)cc2O)cc1 | 206* | 58 | 85 | 81 | 84 | 105 | 100 | 99 | 90 | 89
CC(=O)Nc1cccc(-c2nnc(-c3ccc(C)cc3)o2)c1 | 98 | 98 | 103 | 101 | 102 | . | . | . | . | .
O=c1c2ccccc2oc2cc(C#CC3(O)CCCCC3)ccc12 | 153* | 84 | 92 | 100 | 80 | 106 | 114 | 95 | 107 | 93
Oc1c(C(Nc2cccc(C(F)(F)F)c2)c2ccncc2)ccc2cccnc12 (stereo unspecified) | 170* | 88 | 88 | 91 | 90 | . | . | . | . | . | s288c autofluor=0.7
CC[C@]12CCCN3CCc4c(n(c5ccccc45)C(=O)C1)C32 (stereo partly specified) | 167* | 89 | 93 | 82 | 84 | 98 | 101 | 98 | 95 | 96
COc1cc(NC(=O)c2c(OC)cccc2OC)ccc1NC(=O)c1cc2ccccc2o1 | 90 | 97 | 107 | 107 | 105 | . | . | . | . | .
CCN(Cc1nc(-c2ccc(OC)c(OC)c2)no1)C(=O)c1ccc2c(c1)OCO2 | 92 | 92 | 106 | 99 | 106 | . | . | . | . | .
O=C(Oc1ccc(Cl)c2cccnc12)c1cccc([N+](=O)[O-])c1 | 96 | 88 | 91 | 93 | 85 | . | . | . | . | .
